Results: PubChem BioAssay (EPA / NIEHS)
“And” between values parts separate entries of the source, which are not always exact repeats. Identical values can stand only once. Records with an inconclusive call do not appear. The source holds several records for some structures; these can differ, active in one and inactive in another. The source made the active and inactive calls. How the source made its calls, unless noted: active means hit-call score of the fitted dose curve at least 0.9, where 1 is the maximum; inactive means score below 0.9.

Legend:
DIO2 (gene 1734) = assay: CCTE_GLTED_hDIO2: CCTE's human Deiodinase 2 (DIO2) Inhibition Assay, Great Lakes Toxicology and Ecology Division (GLTED) Lab (AID 2284050; active means hit-call score of the fitted dose curve at least 0.9, where 1 is the maximum)
Procedure, shortened: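 Triplicate cell-free incubations (3 h) of human DIO2 with chemical preceded colorimetric Sandell-Kolthoff quantitation of liberated iodide; DMSO served as negative control for curve fitting.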

[1] = CCTE_Shafer_MEA_dev_spike_duration_mean: CCTE's Neural Network Formation Assay for Mean Spike Duration, Shafer Lab (AID 2284051);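 further: mean network spike duration pooled as area under curve over DIV 5 to 12 recordings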;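 on AC50: potency for a decrease in mean network spike duration versus DMSO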
Procedure, shortened: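 Rat cortical primary cultures, 48-well MEA (16 electrodes/well); compound from plating, renewed DIV 5, 9. Network spike duration (AxIS adaptive detector) recorded DIV 5/7/9/12, combined as trapezoidal AUC; loss direction vs DMSO.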

[2] = CCTE_Shafer_MEA_dev_network_spike_duration_std: CCTE's Neural Network Formation Assay for Standard Deviation of Network Spike Duration, Shafer Lab (AID 2284052);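 further: area under curve of spike duration SD across recording days 5 to 12; hits are decreases in network spike duration SD versus DMSO vehicle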
Procedure, shortened: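 Rat cortical cultures, 1.5 x 10^5 cells/well, exposed continuously from plating to DIV 12 with media/compound renewal at DIV 5, 9. Spontaneous activity recorded DIV 5/7/9/12, AxIS adaptive spike detector; AUC across days; negative direction vs DMSO.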

[3] = CCTE_Shafer_MEA_dev_per_network_spike_spike_number_mean: CCTE's Neural Network Formation Assay for Mean Number of Spikes in a Network Spike, Shafer Lab (AID 2284053)
Procedure, shortened: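 Rat cortical primary cultures on 48-well MEA; compound from day 0, re-dosed with full media change DIV 5, 9. Recorded DIV 5, 7, 9, 12; spikes in 0.05 s window at network-spike peak ÷ total network spikes; AUC; loss vs DMSO.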

[4] = CCTE_Shafer_MEA_dev_per_network_spike_spike_percent: CCTE's Neural Network Formation Assay for Percent of Spikes in a Network Spike, Shafer Lab (AID 2284054)
Procedure, shortened: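 Developing networks of rat cortical neurons are dosed at day 0 and recorded extracellularly four times up to day 12. The endpoint is the area under the curve of percent spikes in network spikes, fitted in the negative direction relative to DMSO.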

DIO3 (gene 1735) = assay: CCTE_GLTED_hDIO3: CCTE's human Deiodinase 3 (DIO3) Inhibition Assay, Great Lakes Toxicology and Ecology Division (GLTED) Lab (AID 2284055; active means hit-call score of the fitted dose curve at least 0.9, where 1 is the maximum;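 further: potency is for inhibition seen as loss of released iodide signal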)
Procedure, shortened: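 Steps: incubate adenovirus-produced hDIO3 with chemical for 3 hours; detect freed iodide via cerium-arsenic Sandell-Kolthoff colorimetry; compare with DMSO baseline.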

[5] = CCTE_Shafer_MEA_dev_LDH: CCTE's Lactate Dehydrogenase Assay for Cytotoxicity in the Neural Network Formation Assay, Shafer Lab (AID 2284068; active means hit-call score of the fitted dose curve at least 0.9, where 1 is the maximum;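 further: exposure for twelve days from plating with re-dosing on DIV 5 and 9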)
Procedure, shortened: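 Rat cortical primary neurons, MEA culture; dosing day 0–12, full medium plus compound exchange DIV 5, 9. Read-out: LDH enzyme activity, spectrophotometric. DMSO = negative control/baseline; signal loss → cytotoxicity.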

[6] = CCTE_Shafer_MEA_acute_AB: CCTE's Alamar Blue Assay for Cytotoxicity in the Neural Acute Assay, Shafer Lab (AID 2284069; active means hit-call score of the fitted dose curve at least 0.9, where 1 is the maximum;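 further: active compounds lower the viability signal compared with DMSO wells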)
Procedure, shortened: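 Read-out: resazurin fluorescence (ex 544, em 590 nm) after CTB reagent at 1:6 dilution in fresh media. Cells: primary rat cortical neuron networks, DIV 13 or 15, chemically exposed on MEA plates; DMSO as negative control/baseline.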

[7] = CCTE_Shafer_MEA_dev_AB: CCTE's Alamar Blue Assay for Cytotoxicity in the Neural Network Formation Assay, Shafer Lab (AID 2284083; active means hit-call score of the fitted dose curve at least 0.9, where 1 is the maximum;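 further: resazurin reduction fluorescence as viability of cultured neurons; twelve days of exposure from plating with re-dosing on DIV 5 and 9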)
Procedure, shortened: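 Rat cortical primary cultures, 1.5 x 10^5 cells/well on MEA; continuous compound exposure over 12 days of network development, re-dosed with full medium change DIV 5 and 9. Alamar Blue fluorescence; loss of signal = cytotoxicity vs DMSO baseline.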

[8] = CCTE_Shafer_MEA_acute_LDH: CCTE's Lactate Dehydrogenase Assay for Cytotoxicity in the Neural Acute Assay, Shafer Lab (AID 2284086; active means hit-call score of the fitted dose curve at least 0.9, where 1 is the maximum;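 further: active means LDH release rises above DMSO vehicle level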)
Procedure, shortened: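 Cytotoxicity readout: spectrophotometric LDH activity in supernatant of rat primary cortical neurons, post-plating day 13 or 15, sampled after 40 min compound exposure; signal gain relative to DMSO baseline.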

[9] = CCTE_Shafer_MEA_dev_mutual_information_norm: CCTE's Neural Network Formation Assay for Mutual Information Normalization, Shafer Lab (AID 2284091);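 on AC50: mutual information between electrodes summarised as area under curve across four recording days; potency is for a decrease in mutual information relative to DMSO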
Procedure, shortened: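 Exposure of primary rat cortical neurons began at plating and ran to DIV 12, with full media and treatment renewal after DIV 5 and 9 recordings. Mutual information AUC (DIV 5–12) was analysed for loss versus DMSO.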

[10] = CCTE_Shafer_MEA_dev_correlation_coefficient_mean: CCTE's Neural Network Formation Assay for Mean Correlation Coefficient, Shafer Lab (AID 2284093);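 on AC50: well mean pairwise spike train correlation integrated as AUC over recording days 5 to 12; potency fitted for loss of correlation relative to DMSO vehicle wells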
Procedure, shortened: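 Rat cortical cultures, 1.5 x 10^5 cells/well, dosed from day 0 for 12 days. Spontaneous spikes recorded DIV 5/7/9/12; electrode-pair correlation coefficients averaged, AUC taken. Fit in loss direction vs DMSO.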

[11] = UKN2_HCS_IMR90_neural_migration: University of Konstanz (UKN) Leist Lab Neural Crest Cell Migration Assay in human induced IMR90 Pluripotent Stem Cells (UKN2) (AID 2284204); conditions: actives raise or lower the signal
Procedure, shortened: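 Using a 96-well stopper format with PLO/laminin/fibronectin coating, neural crest cells from iPSC migrate in cytokine-supplemented N2-S medium; after 24 h, chemicals are applied for a further 24 h, then cells are imaged after dye staining.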

[12] = UKN4_HCS_LUHMES_neurite_outgrowth: University of Konstanz (UKN) Leist Lab Neurite Outgrowth Assay in human LUHMES cells (UKN4) (AID 2284206); conditions: actives raise or lower the signal
Procedure, shortened: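 Neurite area in dopaminergic-model LUHMES neurons is measured by high-content imaging of calcein-AM after 24 h treatment starting shortly after day-2 replating; Hoechst staining tracks viability.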

[13] = IUF_NPC1b_proliferation_BrdU_72hr: Leibniz Research Institute for Environmental Medicine (IUF) 72-hour Neural Progenitor Cell Bromodeoxyuridine (BrdU) Proliferation Assay (NPC1b) (AID 2284207)
Procedure, shortened: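 Neural progenitor spheres of human fetal origin are treated for three days; BrdU added for the last 16 h is quantified by luminescence ELISA, with DMSO as baseline and EGF/FGF omission as positive control.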

[14] = IUF_NPC1_viability_72hr: Viability Assessment at 72 hours in the Leibniz Research Institute for Environmental Medicine (IUF) Neural Progenitor Cell Proliferation Assay (NPC1) (AID 2284209)
Procedure, shortened: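 Three-day continuous exposure of human neural progenitor spheres under EGF/FGF-driven proliferation; cell viability scored by alamar blue signal versus DMSO.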

[15] = CCTE_Mundy_HCI_Cortical_Synap_Neur_Matur_NeuriteSpotCountPerNeuriteLength: CCTE's Synaptogenesis and Neurite Maturation Assay in rat cortical cells for Neurite Spot Count per Neurite Length, Mundy Lab (AID 2284210)
Procedure, shortened: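 Neurite-associated synapse density (synaptophysin puncta per unit neurite length) is measured by fluorescence high-content imaging in rat cortical cultures treated from DIV 7 and fixed at DIV 12, with DMSO as negative control.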

[16] = CCTE_Mundy_HCI_Cortical_Synap_Neur_Matur_BPCount: CCTE's Synaptogenesis and Neurite Maturation Assay in rat cortical cells for Branch Point Count, Mundy Lab (AID 2284211)
Procedure, shortened: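 In this multiplexed morphology assay, cortical cells from rat receive chemicals at DIV 7 and are fixed at DIV 12, then immunostained and imaged; branch points are counted, with DMSO as baseline.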

Measured: AC50

N#Cc1nn(-c2c(Cl)cc(C(F)(F)F)cc2Cl)c(N)c1S(=O)C(F)(F)F (stereo not given)
active: DIO2 (gene 1734) 29600 nM | [4] 4.41 µM | DIO3 (gene 1735) 1130 nM | [5] 23.8 µM | [11] 21300 nM | [12] 16100 nM | [15] 15000 nM
inactive: all other assays above

COc1ccc(C(c2ccc(OC)cc2)C(Cl)(Cl)Cl)cc1
active: [1] 2.99 µM | [2] 1970 nM | [3] 9.95 µM | [4] 3.28 µM | [5] 4.87 µM | [7] 12.2 µM | [9] 1970 nM | [10] 2950 nM

C=CCC1=C(C)C(OC(=O)C2C(C=C(C)C)C2(C)C)CC1=O (stereo not given)
inactive: [1] | [2] | [3] | [4] | [6] | [7] | [8] | [9] | [10] | [15] | [16]
active: DIO2 (gene 1734) 44900 nM | [3] 24.5 µM | [4] 4.76 µM | DIO3 (gene 1735) 40900 nM | [5] 23.6 µM | [7] 22.8 µM | [9] 917 nM | [10] 4100 nM | [12] 9080 nM

CC(Oc1ccc(Cl)cc1Cl)C(=O)O (stereo not given)
inactive: [6] | [8]

CC(C)Oc1cc(-n2nc(C(C)(C)C)oc2=O)c(Cl)cc1Cl
inactive: [6] | [8]

C=CCC1=C(C)[C@@H](OC(=O)[C@@H]2[C@@H](C=C(C)C)C2(C)C)CC1=O
inactive: [2] | [3] | [4] | [6] | [8]
active: [7] 1.98 µM | [9] 2610 nM | [15] 20500 nM | [16] 26600 nM

Oc1ccccc1-c1ccccc1
active: DIO2 (gene 1734) 38200 nM | DIO3 (gene 1735) 89400 nM

CO/C=C(/C(=O)OC)c1ccccc1Oc1cc(Oc2ccccc2C#N)ncn1
active: [1] 1.08 µM and 874 nM | [2] 840 nM and 974 nM | [3] 1.49 µM and 1.1 µM | [4] 1.83 µM and 433 nM | [5] 507 nM and 1.41 µM | [7] 1.73 µM and 2.19 µM | [9] 1.11 µM and 985 nM | [10] 1.57 µM and 574 nM | [15] 5110 nM | [16] 3250 nM
inactive: [6] | [8] | [11] | [13] | [14]

COP(=S)(OC)Oc1nc(Cl)c(Cl)cc1Cl
active: [16] 24800 nM
not listed: DIO2 (gene 1734) | DIO3 (gene 1735) | [6] | [11] | [12] | [15]
inactive: all other assays above

CS/C(C)=N/OC(=O)N(C)SN(C)C(=O)O/N=C(\C)SC
inactive: [6] | [8]

O=C(O)c1nc(Cl)ccc1Cl
inactive: [6] | [8]

CC(C)(C)c1ccc(CSc2cnn(C(C)(C)C)c(=O)c2Cl)cc1
inactive: [8] | [11] | [14]
active: [1] 0.00163 µM | [2] 0.239 nM | [3] 0.00169 µM | [4] 0.00179 µM | [5] 0.00284 µM | [7] 0.0115 µM | [9] 1.53 nM | [10] 1.77 nM | [13] 13.8 nM | [15] 0.994 nM | [16] 0.559 nM

CC1COC(Cn2cncn2)(c2ccc(Oc3ccc(Cl)cc3)cc2Cl)O1 (stereo not given)
inactive: [6] | [8]

CCNc1nc(Cl)nc(NC(C)C)n1
inactive: DIO2 (gene 1734) | [1] | [2] | [3] | [4] | [6] | [9] | [10]
active: DIO3 (gene 1735) 21700 nM

Fc1ccc(Oc2ccnc3cc(Cl)cc(Cl)c23)cc1
active: DIO2 (gene 1734) 10100 nM | DIO3 (gene 1735) 965 nM
inactive: [6] | [8]

COP(N)(=O)SC (stereo not given)
inactive: [1] | [2] | [3] | [4] | [5] | [7] | [8] | [9] | [10] | [13] | [14] | [15] | [16]
active: [16] 25.8 nM

Cc1c(F)c(F)c(COC(=O)C2C(/C=C(\Cl)C(F)(F)F)C2(C)C)c(F)c1F (stereo not given)
active: [1] 2.15 µM | [2] 893 nM | [3] 1.98 µM | [4] 1.45 µM | [5] 18 µM | [7] 17.4 µM | [9] 302 nM | [10] 610 nM
inactive: [6]

COC(=O)C(C)Oc1ccc(Oc2ccc(Cl)cc2Cl)cc1 (stereo not given)
inactive: [6] | [8]

CCOP(=S)(OCC)SCn1c(=O)oc2cc(Cl)ccc21
inactive: [6] | [8]

CCCC1COC(Cn2cncn2)(c2ccc(Cl)cc2Cl)O1 (stereo not given)
inactive: [6] | [8]

CN(C)C(=S)SSC(=S)N(C)C
active: DIO2 (gene 1734) 55700 nM | [1] 0.00527 µM | [2] 7.05 nM | [3] 0.00976 µM | [4] 0.00821 µM | DIO3 (gene 1735) 43100 nM | [5] 0.00506 µM | [7] 0.012 µM | [9] 6.69 nM | [10] 9.07 nM | [11] 1720 nM | [13] 50100 nM | [14] 74600 nM | [15] 76.5 nM | [16] 76.7 nM
